Outcome data for 40 compounds are collected here from PubChem BioAssay (NCATS).

Inconclusive results are not listed. The source made the active and inactive calls. Calls follow the shape of the dose curve; as a rule, active = well fitted curve in the direction sought with a large enough effect in the signal ratio, with a control signal flat (not every such curve was filed as active); inconclusive = small, poorly fitted or top-dose-only effect, or effect the other way, or a change in a side signal; inactive = no such curve, though single readings can be large or run the other way; the % refers to the signal ratio.

The target in the assay is Peroxisome proliferator-activated receptor gamma (Homo sapiens) (UniProt P37231). As to the kind of experiment: qHTS assay for small molecule agonists of peroxisome proliferator-activated receptor gamma signaling (AID 588536). Conditions: HEK293 PPARg-UAS-bla, beta-lactamase ratio, 16 h, percent of rosiglitazone response, DMSO as zero; series mostly up to 76.7 µM. The text has this: NIH Chemical Genomics Center [NCGC] U.S. Environmental Protection Agency [EPA] National Institutes of Environmental Health Sciences [NIEHS] National Toxicology Program [NTP] NCGC Assay Overview The Peroxisome proliferator-activated receptors (PPARs) are lipid-activated transcription factors of the nuclear receptor superfamily with three distinct subtypes namely PPAR alpha, PPAR delta (also called PPAR beta) and PPAR gamma. All these subtypes heterodimerizes with Retinoid X receptor (RXR) and these heterodimers regulate transcription of various genes. PPAR-gamma (glitazone receptor) agonists have been used in the treatment of type 2 diabetes and dyslipidaemia. It is involved in the regulation of glucose and lipid metabolism. PPAR-gamma activates certain genes like Paraoxonase 1 which is responsible for hydrolyzing organophosphates. PPAR-gamma agonists may also be therapeutically important in the treatment of coronary artery disease, obesity and cancer and atherosclerosis.
Peroxisome proliferator-activated receptor gamma (Homo sapiens), sequence (P37231 whole entry, looked up): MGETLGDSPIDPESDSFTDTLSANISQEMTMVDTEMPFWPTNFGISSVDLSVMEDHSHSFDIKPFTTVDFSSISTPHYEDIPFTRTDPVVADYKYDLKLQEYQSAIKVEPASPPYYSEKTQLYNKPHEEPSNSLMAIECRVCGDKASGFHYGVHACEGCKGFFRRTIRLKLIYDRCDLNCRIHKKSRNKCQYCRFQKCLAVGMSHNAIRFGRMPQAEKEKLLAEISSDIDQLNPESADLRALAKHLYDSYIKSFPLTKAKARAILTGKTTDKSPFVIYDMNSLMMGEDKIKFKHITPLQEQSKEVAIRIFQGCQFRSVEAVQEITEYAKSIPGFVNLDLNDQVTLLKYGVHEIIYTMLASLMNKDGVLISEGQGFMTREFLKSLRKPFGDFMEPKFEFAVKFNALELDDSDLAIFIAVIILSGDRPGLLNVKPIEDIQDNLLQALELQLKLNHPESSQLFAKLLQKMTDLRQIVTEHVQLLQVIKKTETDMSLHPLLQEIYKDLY
NCGC Assay Protocol Summary Using a beta-lactamase reporter-gene under control of Peroxisome Proliferator-Activated-gamma (PPAR-gamma) response element, a cell-based assay [GeneBLAzer PPAR-gamma-UAS-bla assay developed by Invitrogen] was used to measure PPAR-gamma ligands signaling. GeneBLAzer PPAR-gamma-UAS-bla-HEK293 cells were used with assay medium containing 1% charcoal/dextran treated FBS. The assay was performed in clear bottom black Greiner 1536-well plates. Rosiglitazone was used in the screen as the positive control. Library compounds were measured for their ability to stimulate the reporter gene activity. Compounds were screened in a titration series in 1536-well format. The fluorescence intensity (405 nm excitation, 460/530 nm emission) was measured using an EnVision plate reader. Data was normalized relative to Rosiglitazone control (2 uM, 100%), and DMSO only wells (basal, 0%). Concentration-response titration points for each compound were fitted to the Hill equation yielding concentrations of half-maximal stimulation (EC50) and maximal response (efficacy) values. qHTS protocol for PPAR-gamma beta-lactamase assay in agonist mode [Step] [Parameter] [Value] [Description] 1. Reagent; 6 uL; 3000 cells/well 2. Incubation; 37 C for 6 - 6.5 hrs 3. Compounds; 23 nL; 0.59 nM to 92 uM 4. Controls (Rosiglitazone); 23 nL, - One column with dose response, start 19 uM, 1:3 dilutions in duplicates - Final concentrations of 2 uM and 0.5 uM in two columns 5. Incubation; 37 C for 16 hrs 6. Detection reagent; 1 uL of CCF4-dye 7. Incubation; RT for 2 hrs 8. Detection; Fluorescence; Envision plate reader
For orientation: qHTS replaces the single test concentration by a dilution series.
With `Cc1ccccc1C=O`, the outcome was inactive.
For the compound `CC(CCl)OC(C)CCl` (stereo not given), the result was inactive.
As for `C=C(C)C(=O)OCC(C)C`, the entry is “inactive”; as for `Cc1ccc(N(C)C)cc1`, “inactive”; as for `FC(F)(F)c1ccccc1Cl`, “inactive”.
For `Nc1nc(CC(=O)O)cs1`, the outcome was inactive.
For the compound `CCCOCC(C)OCC(C)O` (stereo not given), the result was inactive.
`O=C(O)c1ccc(CO)o1`: the outcome was inactive.
As to `CC/C=C/C#N`, the outcome was inactive.
For `Nc1ccccc1S(=O)(=O)O`, the result was inactive.
With `O=C(Cl)c1c(Cl)cccc1Cl`, the outcome was inactive.
Consider `CCc1ccccc1O`, for which the result was inactive.
Under `COCCOC(=O)c1ccccc1C(=O)OCCOC` stands “inactive”.
Under `CC(=O)C1(C)CC2=C(CCCC2(C)C)CC1C` (stereo not given) stands “inactive”; under `CCCC(C)CO` (stereo not given), “inactive”; under `C=C(C)C(=O)OC`, “inactive”.
As for `CCC1CO1` (stereo not given), the entry is “inactive”; as for `CC(C=O)Cc1ccc(C(C)(C)C)cc1` (stereo not given), “inactive”.
As to `c1ccc(Nc2ccccc2)cc1`, the outcome was inactive.
As to `CCOc1ccc(NC(C)=O)cc1N`, the result was inactive.
On to `NC(=O)NC(N)=O`, for which the outcome was inactive.
Under `O=C1C=CCCC1` stands “inactive”; under `C=CCn1c(=O)n(CC=C)c(=O)n(CC=C)c1=O`, “inactive”; under `Cc1ccc(S(=O)(=O)NC2CCCCC2)cc1`, “inactive”.
As for `CCNc1ccccc1`, the result was inactive.
Under `CC1CCCO1` (stereo not given) stands “inactive”; under `CCCCC/C=C/C=C/C=O`, “inactive”.
In the case of `Nc1c(Cl)cc(Cl)cc1Cl`, the result was inactive.
`O=CNc1ccccc1`: the result was inactive.
For the compound `Cc1ccc2cccnc2c1`, the outcome was inactive.
`NC(N)=S`: the result was inactive.
Under `Nc1ccccc1[N+](=O)[O-]` stands “inactive”.
Under `O=C1CCC(=O)O1` stands “inactive”; under `Cc1cccc([N+](=O)[O-])c1C(=O)O`, “inactive”; under `Cc1cccc2ccccc12`, “inactive”.
As for `Cc1cc(C)cc(N)c1`, the result was inactive.
As for `CCCC=O`, the entry is “inactive”; as for `CC(C)=CCC/C(C)=C/C=O`, “inactive”; as for `C1CCC2OC2C1` (stereo not given), “inactive”.
Regarding `CCOc1cc(OCC)c(C(C)=O)cc1OCC`, the result was inactive.
